Hits are enriched below; roughly 12% of the tested compounds scored in any of these assays.
JMJD2A Tudor: JMJD2A Tudor domain (human) inhibition | O75164 | AlphaScreen JMJD2A-Tudor / H3K4me3 peptide binding | Potency, µM (titrated, usually from 114 µM), usual class: inhibitors | hit rate 4.4% among 390,000; note: nearly all actives have a fitted effect of over 50% in size
BAZ2B inh: blocks human BAZ2B | Q9UIF8 | AlphaScreen BAZ2B-H3K14Ac peptide displacement | Potency, µM (doses to about 114 µM), actives largely listed as inhibitors | hit rate 4.4% among 360,000 | AID 504333; note: nearly all actives have a fitted effect of over 60% in size
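Compounds, titrated to a top concentration of 110 uM, were incubated 30 min at room temperature with preformed BAZ2B/acetyl-K14 H3 peptide complex (50 nM each). Proximity signal was measured by AlphaScreen after 20 min with beads.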
Sfp inh: inhibitors of Bacillus subtilis Sfp phosphopantetheinyl transferase; Q9F4F7; Biochemical Sfp PPTase activity, qHTS; Potency, µM, hits mostly inhibitors; hit rate 3.5% among 310,000;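 note: the enzyme is Sfp with the accession as filed and its product quenches rhodamine fluorescence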
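Step 1, compound plus 15 nM Sfp-PPTase, 15 min, room temperature. Step 2, add rhodamine-CoA (5 uM) and BHQ-2-YbbR (12.5 uM). Step 3, read 525/598 nm fluorescence at 0 and 30 min.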
HP1b chromo inh: HP1-beta chromodomain-methylated histone interaction inhibition | AlphaScreen HP1-beta / biotin-H3K9me3 peptide binding | Potency, µM (series often up to 114 µM), usual class: inhibitors | hit rate 0.56% among 390,000; note: nearly all actives have a fitted effect of over 70% in size
Target sequence (P83916 whole entry, looked up): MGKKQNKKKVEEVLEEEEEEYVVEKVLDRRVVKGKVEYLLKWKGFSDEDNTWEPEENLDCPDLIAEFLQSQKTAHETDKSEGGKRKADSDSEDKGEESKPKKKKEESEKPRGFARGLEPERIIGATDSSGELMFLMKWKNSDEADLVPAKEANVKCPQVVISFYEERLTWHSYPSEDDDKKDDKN
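AlphaScreen: HP1-beta (50 nM) preformed 30 min with biotin-H3(1-18)K9me3 peptide (50 nM) in PBS pH 7.4, 0.01% Tween-20. Compound added for 30 min at RT, then streptavidin donor/nickel chelate acceptor beads (10 ug/mL) for 30 min.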
L3MBTL1 block: L3MBTL1 (human) inhibition | Q9Y468 | AlphaScreen L3MBTL1–H3K9me1 peptide binding | Potency, µM (series often up to 57.1 µM), most hits filed as inhibitors | hit rate 0.66% among 230,000; note: nearly all actives have a fitted effect of over 60% in size
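Read-out is AlphaScreen signal from streptavidin donor and nickel chelate acceptor beads (10 ug/mL final each) bridging L3MBTL1 (50 nM) and biotinylated K9-monomethylated H3(1-15) peptide (75 nM), after 30 min compound exposure at room temperature.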
G9a inh: G9a (human) methyltransferase inhibition | AID 504332 | Potency, µM (highest dose often 102 µM), most hits filed as inhibitors | Q96KQ7 | G9a H3K9 monomethylation, AlphaScreen, 2 h | hit rate 8.8% among 350,000; note: nearly all actives have a fitted effect of over 75% in size
Target sequence (Q96KQ7 913-1193 limits assumed): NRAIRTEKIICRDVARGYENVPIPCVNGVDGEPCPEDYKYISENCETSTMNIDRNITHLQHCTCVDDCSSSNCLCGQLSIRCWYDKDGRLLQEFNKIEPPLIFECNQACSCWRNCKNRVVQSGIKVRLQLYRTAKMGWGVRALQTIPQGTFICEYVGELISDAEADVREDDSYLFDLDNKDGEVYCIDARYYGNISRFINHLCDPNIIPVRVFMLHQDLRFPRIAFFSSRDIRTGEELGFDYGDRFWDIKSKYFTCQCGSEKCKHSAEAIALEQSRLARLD
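Signal arises when biotinylated H3K9 peptide, once monomethylated, bridges streptavidin donor and antibody-captured acceptor beads. Enzyme at 20 nM was preincubated 15 min with test compounds; peptide 500 nM and SAM 20 uM then reacted for 2 h.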
Hits are given with their value; [ ] = remark or other dose. Calls come from the whole dose curve; as a rule, active = well fitted curve in the direction sought with a large enough effect; inconclusive = small, poorly fitted or top-dose-only effect, or another doubt; inactive = no such curve, though single readings can be large; an effect the other way counts as inactive or inconclusive.

CN(C)CC/C=C1\c2cc(F)ccc2CSc2ccccc21 was read as JMJD2A Tudor inactive, BAZ2B inh inactive, Sfp inh 79µM, HP1b chromo inh inactive, L3MBTL1 block inactive and G9a inh inactive.
Screening Cc1ccc(C)c(NC(=O)CCC(=O)NNC(=S)Nc2ccccc2)c1 returned JMJD2A Tudor inactive, BAZ2B inh inactive, Sfp inh inactive, HP1b chromo inh inactive, L3MBTL1 block inactive and G9a inh 50.1µM.
For O=C(Nc1ccc2c(c1)CCCN2C(=O)c1ccco1)c1cc([N+](=O)[O-])ccc1Cl the results were JMJD2A Tudor inactive, BAZ2B inh inactive, HP1b chromo inh inactive, L3MBTL1 block inactive and G9a inh inactive[2.33 µM].
For CCNc1ncc2nc(-c3ccc(OC)cc3)c(=O)n(-c3ccc(OC)cc3)c2n1 the results were Sfp inh inactive and G9a inh inactive[12.7 µM].
Screening CCOC(=O)c1c(S(=O)(=O)N2CCC(C(=O)Nc3ccc(F)cc3F)CC2)c(C)n(C)c1C returned JMJD2A Tudor inactive, BAZ2B inh inactive, HP1b chromo inh inactive and G9a inh inactive.
`CCCSc1cc(NCCOC(C)=O)c([N+](=O)[O-])c2nonc12` gave JMJD2A Tudor inactive, BAZ2B inh inactive, Sfp inh inactive, HP1b chromo inh inactive, L3MBTL1 block inactive and G9a inh inactive.
Screening O=C(CCS(=O)(=O)c1cc(Br)cc2c1N(C(=O)C1CC1)CC2)NCc1ccc(Cl)cc1 returned JMJD2A Tudor inactive, BAZ2B inh inactive, HP1b chromo inh inactive and G9a inh inactive.
C[C@@H]1NC(=O)[C@H](CCCN=C(N)N)NC(=O)c2cc([N+](=O)[O-])cc(I)c2OCC[C@@H](C(N)=O)NC1=O was read as BAZ2B inh inconclusive, Sfp inh inactive, L3MBTL1 block inactive and G9a inh 32µM.
For Fc1cccc(CN2CCCCCCC2)c1 the results were JMJD2A Tudor 2µM, BAZ2B inh inconclusive, Sfp inh inactive, HP1b chromo inh inconclusive, L3MBTL1 block inactive and G9a inh 12.6µM.
Screening O=C(Nc1cc(C(F)(F)F)ccc1N1CCOCC1)C1Cc2ccccc2CN1C(=O)c1ccco1 (stereo not given) returned JMJD2A Tudor inactive, BAZ2B inh inactive, Sfp inh 28µM, HP1b chromo inh inactive, L3MBTL1 block inactive and G9a inh inconclusive.
O=C(C1CCCCC1)N(Cc1cccnc1)c1nc2c(F)cccc2s1 was read as JMJD2A Tudor inactive, BAZ2B inh inactive, HP1b chromo inh inactive and G9a inh inactive.
`Cc1cccc(CCNC(=O)c2nc(-c3ccc(Cl)cc3)n3c2CCCCC3)c1` gave JMJD2A Tudor 14µM, BAZ2B inh 10µM, HP1b chromo inh inactive and G9a inh 11µM.
CN(C)c1ccc(C(=O)OCC(=O)NC2CCCCCC2)cc1 was read as JMJD2A Tudor inactive, Sfp inh inactive, HP1b chromo inh inactive, L3MBTL1 block inactive and G9a inh inactive.
For CCc1ccc(OCC(=O)c2c(O)c3ccccc3oc2=O)cc1 the results were JMJD2A Tudor inactive, BAZ2B inh inconclusive, Sfp inh inactive, HP1b chromo inh inactive, L3MBTL1 block inactive and G9a inh 45µM.
`O=C(CSc1nnc(Nc2ccccc2)s1)NCc1cccs1` gave JMJD2A Tudor inactive, BAZ2B inh inactive, Sfp inh inactive, HP1b chromo inh inactive, L3MBTL1 block inactive and G9a inh 39.8µM.
For CNC(=O)c1sc(-c2cccnc2)nc1C the results were JMJD2A Tudor inactive, BAZ2B inh inactive, Sfp inh inactive, HP1b chromo inh inactive, L3MBTL1 block inactive and G9a inh inactive.
Screening CC(C)[C@@H]1N[C@]2(C(=O)Nc3ccccc32)[C@@H]2C(=O)N(c3cccc(C(F)(F)F)c3)C(=O)[C@@H]21 returned JMJD2A Tudor inactive, BAZ2B inh inactive, Sfp inh inactive, HP1b chromo inh inactive, L3MBTL1 block inactive and G9a inh 50µM.
`COc1ccc(C2(O)CN(c3ccccc3)C3=[N+]2CCS3)cc1OC` (stereo not given) gave JMJD2A Tudor inactive, BAZ2B inh 71µM, Sfp inh inactive, HP1b chromo inh inactive, L3MBTL1 block inactive and G9a inh inactive.
`COc1ccc(N=Cc2c(O)c3ccccc3n2C(C)=O)cc1` gave JMJD2A Tudor inactive, BAZ2B inh inactive, Sfp inh 18µM, HP1b chromo inh inactive, L3MBTL1 block inactive and G9a inh 25µM.
Screening CCn1nc(C(=O)OCC(=O)c2ccc3c(c2)OCCO3)c2ccccc2c1=O returned JMJD2A Tudor 50µM, BAZ2B inh inactive, Sfp inh inactive, HP1b chromo inh inactive, L3MBTL1 block inactive and G9a inh inconclusive.
COc1ccc(N(C)S(=O)(=O)c2cccc(C(=O)NC3=NCCS3)c2)cc1 was read as JMJD2A Tudor inactive, BAZ2B inh inactive, Sfp inh inactive, HP1b chromo inh inactive, L3MBTL1 block inactive and G9a inh 70.8µM.
`NC(=O)C1CCN(C(=O)C2CC(=O)N(c3ccc(F)cc3)C2)CC1` (stereo not given) gave JMJD2A Tudor inactive, BAZ2B inh inactive, Sfp inh inactive, HP1b chromo inh inactive and G9a inh inconclusive.
`O=C(OCC(=O)N1CCCc2ccccc21)c1ccccc1NCCO` gave JMJD2A Tudor inactive, BAZ2B inh inactive, HP1b chromo inh inactive, L3MBTL1 block inactive and G9a inh inactive.
`COC(=O)c1ccc(C2N=C(c3cccs3)CC(c3ccccc3O)N2)cc1` (stereo not given) gave JMJD2A Tudor inactive, BAZ2B inh inactive, Sfp inh inactive, HP1b chromo inh inactive and G9a inh 45µM.
O=C(CSc1nnc(-c2ccco2)o1)NC(=O)Cc1ccccc1 was read as JMJD2A Tudor inactive, BAZ2B inh 79µM, Sfp inh inactive, HP1b chromo inh inactive and G9a inh inconclusive.
For N#C/C(=C\c1ccccc1[N+](=O)[O-])c1nc(C2CC2)cs1 the results were JMJD2A Tudor 31.6µM, BAZ2B inh 28.2µM, Sfp inh inactive, HP1b chromo inh inconclusive, L3MBTL1 block inconclusive and G9a inh 20µM.
Screening COc1cccc(C(=O)NCCCNC(=O)c2cccnc2)c1 returned JMJD2A Tudor inactive, BAZ2B inh inactive, Sfp inh inactive, HP1b chromo inh inactive and G9a inh inactive.
`Cc1cc2ncc(S(C)(=O)=O)c(N)n2n1` gave JMJD2A Tudor 12.6µM, BAZ2B inh inactive, Sfp inh inactive, HP1b chromo inh inactive, L3MBTL1 block inactive and G9a inh inactive.

High-throughput results from PubChem.
